Results as given in PubChem BioAssay (Tox21).
Inconclusive results are not listed. Where a call stands in place of a potency, no number is given. The source made the active and inactive calls. Calls follow the shape of the dose curve; as a rule, active = well fitted cell-killing curve with a large enough effect in the repeat runs; inconclusive = weak or mixed curves, or effect the other way; inactive = flat fitted curve, though single readings scatter.

Experiment: qHTS assay to identify small molecule agonists of the constitutive androstane receptor (CAR) signaling pathway - cell viability counter screen (AID 1224836); also: nearly all actives have a fitted effect of over 45% in size
Conditions: HepG2-CYP2B6-hCAR viability, CellTiter-Fluor, 23 h, PK11195 added to every well; series mostly up to 92.4 µM
From the text: U.S. Tox21 Program National Center for Advancing Translational Sciences [NCATS] NIH Chemical Genomics Center [NCGC] U.S. Environmental Protection Agency [EPA] National Institutes of Environmental Health Sciences [NIEHS] National Toxicology Program [NTP] U.S. Food and Drug Administration [FDA] Tox21 Assay Overview: The constitutive androstane receptor (CAR) is a nuclear receptor which regulates multiple drug metabolizing enzymes (DMEs) and transporters. Activating CAR will generally increase the transcription and subsequent translation of CYP2B6 and CYP3A4. These two DMEs represent about 50% of the drug metabolizing potential in the body. […] Recently, there have also been studies performed indicating CARs role in energy metabolism and cancer therapy. Therefore, inducing CARs activity could have a potential effect on diabetes and cancer. Identifying environmental toxins and compounds which modulate CAR, through the use of the Tox21 10K compound collection, will be an important step in determining the toxicity and potential therapeutic effects these factors will have on the human body. To differentiate true CAR agonists from cytotoxic substances, the assay is multiplexed with a cell viability assay.
Tox21 Assay Protocol Summary: A double-stable (hCAR and CYP2B6-2.2kb) transfected cell line, derived from human hepatoma (HepG2) cells, was utilized for the duration of the quantitative high-throughput screens. The HepG2-CYP2B6-hCAR cells were dispensed at 2500 cells/4 uL/well in 1536-well white solid bottom plates using a Multidrop Combi. After the assay plates were incubated at 37 C/5% CO2 for 4 hrs, 23 nL of compounds at 15 concentrations (from 5-48 columns) or positive control (from 1 to 4 columns) were transferred to the assay plates using a Pintool station. One uL of PK11195 (final concentration = 0.75 uM) was added, using a Flying Reagent Dispenser, inside each well. After a 23 hr incubation period at 37 C/5% CO2, 1 uL of CellTiter-Fluor reagent was added into each well of the assay plates using a Flying Reagent Dispenser. The fluorescence intensity in the plates was then measured using a ViewLux plate reader.
Potency is read from the fitted curve at half-maximal effect.

Row | SMILES | Potency
1 | Cl/C=C\Cl | inactive
2 | CN1C[C@H](CNC(=O)OCc2ccccc2)C[C@@H]2c3cccc4c3c(cn4C)C[C@H]21 | inactive
3 | NCCCNCCCN | inactive
4 | C#CCOC(C(=O)OCCN(C)C)(c1ccccc1)c1ccccc1 | inactive
5 | CCCCCCCCCCOC(=O)c1ccccc1C(=O)OCCCCCCCCCC | inactive
6 | CCCCN(N=O)C(=N)N[N+](=O)[O-] | inactive
7 | O=C1NCN(c2ccccc2)C12CCN(CCCOc1ccc(F)cc1)CC2 | 6.68 µM (active)
8 | O=S(=O)(O)C(F)(F)C(F)(F)C(F)(F)C(F)(F)F | inactive
9 | O=[N+]([O-])C(Br)(CO)CO | inactive
10 | CC1Sc2c(C(=O)O)c(=O)c3cc(F)c(N4CCNCC4)cc3n21 (stereo not given) | inactive
11 | C=CCN1CC[C@]23c4c5ccc(O)c4O[C@H]2C(=O)CC[C@@]3(O)[C@H]1C5 | inactive
12 | BrCC(Br)C1CCC(Br)C(Br)C1 (stereo not given) | inactive
13 | O=C(NC(=O)c1c(F)cccc1F)Nc1cc(Cl)c(Oc2ncc(C(F)(F)F)cc2Cl)c(Cl)c1 | inactive
14 | CN1C(=O)C(O)N=C(c2ccccc2)c2cc(Cl)ccc21 (stereo not given) | inactive
15 | CC(=O)NC1CCSC1=O (stereo not given) | inactive
16 | O=[N+]([O-])c1ccc(F)c([N+](=O)[O-])c1 | 34.7 µM (active)
17 | CC(C)O.CC(C)O.OCCN(CCO)CCO.OCCN(CCO)CCO.[Ti] | inactive
18 | COc1cc(Cl)c(OC)cc1Cl | inactive
19 | O=C(CBr)OCc1ccccc1 | inactive
20 | Cn1cc[n+](C)c1 (tested in a mixture with another compound) | inactive

Row | SMILES | Potency
21 | CCOC(=O)COc1cc(-c2nn(C)c(OC(F)F)c2Cl)c(F)cc1Cl | inactive
22 | c1ccoc1 | inactive
23 | CCBr | inactive
24 | O=S(=O)(Cl)c1ccccc1 | inactive
25 | ClCc1cccc(Cl)c1 | inactive
26 | COc1c(C(C)(C)C)cc([N+](=O)[O-])c(C)c1[N+](=O)[O-] | inactive
27 | COC(=O)C(Cl)C(=O)OC | inactive
28 | O=S1(=O)OC(c2cc(Br)c(O)c(Br)c2)(c2cc(Br)c(O)c(Br)c2)c2ccccc21 | 25 µM (active)
29 | COc1nn(CSP(=S)(OC)OC)c(=O)s1 | inactive
30 | CC(O)(CS(=O)(=O)c1ccc(F)cc1)C(=O)Nc1ccc(C#N)c(C(F)(F)F)c1 (stereo not given) | inactive
31 | c1ccc(CN2CCNCC2)cc1 | inactive
32 | C[N+](C)(C)CCCl | inactive
33 | O=C(NC(=O)c1c(F)cccc1F)Nc1ccc(OC(F)(F)C(F)OC(F)(F)F)c(Cl)c1 (stereo not given) | inactive
34 | CCOP(=S)(OCC)SCn1nnc2ccccc2c1=O | inactive
35 | CN1C(=O)NC(=O)C(C)(C2=CCCCC2)C1=O (stereo not given) | inactive
36 | CCC(Cl)CCl (stereo not given) | inactive
37 | Nc1ccc(N=Nc2ccc(-c3ccc(N=Nc4c(S(=O)(=O)O)cc5cc(S(=O)(=O)O)c(N=Nc6ccccc6)c(O)c5c4N)cc3)cc2)c(N)c1 | inactive
38 | CC(=O)CCC(C)=O | inactive
39 | CCCCC(CC)COP(=O)(Oc1ccccc1)Oc1ccccc1 (stereo not given) | inactive
40 | CC(=O)c1cc2c(cc1C)C(C)(C)C(C)CC2(C)C (stereo not given) | inactive
